# Compounds with a hit are over-represented: about 2.3% of the library has one in this group of screens.
# Mcl1 Noxa PPI – Mcl-1/Noxa binding inhibitors, primary screen, biochemical, TR-FRET, 1536-well; TR-FRET Mcl-1/Noxa peptide binding, 2 h; inhibition, % at 21.7 µM; actives 1.5% (n = 220,000); AID 1022, 2008;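 active = compounds that cut the protein-peptide binding signal by more than 50% relative to plate controls in a single-dose test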;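 also: His-tagged Mcl-1 with rhodamine Noxa BH3 peptide and terbium anti-His antibody; 0% = Mcl-1 plus Noxa peptide wells and 100% = peptide-only wells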
# Target sequence (Q07820 whole entry, looked up): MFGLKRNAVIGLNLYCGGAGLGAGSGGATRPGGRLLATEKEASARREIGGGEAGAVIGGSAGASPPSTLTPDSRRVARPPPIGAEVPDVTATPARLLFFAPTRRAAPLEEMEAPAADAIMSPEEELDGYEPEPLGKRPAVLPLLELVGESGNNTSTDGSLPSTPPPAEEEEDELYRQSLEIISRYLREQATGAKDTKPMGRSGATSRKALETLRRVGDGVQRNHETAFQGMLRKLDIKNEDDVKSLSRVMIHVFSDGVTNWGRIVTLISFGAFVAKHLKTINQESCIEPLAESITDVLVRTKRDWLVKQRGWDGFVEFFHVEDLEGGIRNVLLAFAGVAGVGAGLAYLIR
# Bim-Mcl-1 – inhibitors of Bim peptide binding to Mcl-1, primary screen, biochemical, bead-based flow cytometry, multiplex. actives 0.1% (n = 190,000). Induced myeloid leukemia cell differentiation protein Mcl-1 (Homo sapiens), Q07820. Bim peptide-Mcl-1 binding. inhibition, % at 10 µM; in the data active = inhibition above about 40%;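 also: 0% = no compound tracer wells and 100% = peptide blocker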
# Mcl1 Bid PPI – Mcl-1/Bid binding inhibitors, primary screen, biochemical, TR-FRET, 1536-well; TR-FRET Mcl-1/Bid-Dy647 peptide binding; inhibition, % at 21.7 µM; actives 0.97% (n = 220,000);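 active = compounds that cut the binding signal by more than half at the single screening dose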;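 also: His-tagged Mcl-1 with europium anti-His antibody binding Bid BH3 peptide; 0% = Mcl-1 plus peptide wells and 100% = peptide-only wells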
# BCLXL inh – inhibitors of human Bcl-xL, primary screen, biochemical, fluorescence polarization, HTS | Bcl-2-like protein 1 (Homo sapiens), Q07817 | GST-Bcl-xL / FITC-Bim BH3 peptide fluorescence polarization | inhibition, % at 10.9 µM | actives 0.7% (n = 320,000);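 active = inhibition above the mean of all tested compounds plus 3 SD, cutoff set per campaign, cut at about 30% in these data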;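 also: 0% = DMSO wells and 100% = unlabeled Bim-BH3 peptide competitor; inhibitors lower millipolarization by displacing the labeled peptide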
# MCL1 BIM primary – inhibitors of MCL1 binding to BIM-BH3, primary screen, biochemical, fluorescence polarization | Induced myeloid leukemia cell differentiation protein Mcl-1 (Homo sapiens), Q07820 | GST-MCL1 / FITC-Bim-BH3 fluorescence polarization | inhibition, % at 10.9 µM | actives 0.68% (n = 320,000);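 active = inhibition above the mean inhibition of all tested compounds plus 3 SD, set per campaign, cut at about 40% in these data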;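 also: 0% = DMSO wells and 100% = unlabeled Bim-BH3 peptide control; higher means more loss of mP so more displacement of Bim peptide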
# GLD-1 RNA inh – GLD-1/TGE RNA complex disruptors, primary screen, biochemical, fluorescence polarization; Female germline-specific tumor suppressor gld-1 (Caenorhabditis elegans), Q17339; purified GLD-1 + fluorescein TGE RNA; inhibition, % at 5.96 µM; actives 0.44% (n = 320,000);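 active = percent inhibition above a per-plate cutoff, the plate mean of test compounds plus 3 SD, cut at about 30% in these data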;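 also: 0% = DMSO wells with GLD-1 and probe and 100% = wells lacking GLD-1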
# Starred values were filed as active, the others as inactive; nt = not tested or not shown.
SMILES,Mcl1 Noxa PPI,Bim-Mcl-1,Mcl1 Bid PPI,BCLXL inh,MCL1 BIM primary,GLD-1 RNA inh
N#Cc1c(-c2ccncc2)c2c([nH]c1=S)CCCC2,39,-6,-77,8,1,3
Cc1cnc(C(=O)Nc2cccc3ncccc23)cn1,nt,nt,nt,0,4,4
CC(=O)c1ccc2c(c1)C1C=CCC1C(C(=O)O)N2 (centres undefined),74*,3,-47,nt,nt,nt
Cc1[nH]c(=O)[nH]c(=O)c1NC(=O)c1sc2nc3c(C)cccc3cc2c1N,36,-5,-59,8,14,-13
CCOc1ccccc1-n1nnnc1SCC(=O)NC(=O)NCc1ccco1,53*,2,-83,-2,4,-4
Cc1cc(Cl)ccc1-n1c(-c2cccnc2)n[nH]c1=S,59*,nt,-93,-21,-7,-3
Cc1ccc(C(=O)NNC(=O)c2ccc3ncccc3c2)cc1,-4,50*,-9,nt,nt,nt
O=[N+]([O-])c1ccc2[nH]c(O)c(N=Nc3ccc(F)cc3)c2c1,nt,nt,nt,2,-3,29
O=C(O)c1ccccc1C(=O)N1CCN(S(=O)(=O)c2cccc(C(F)(F)F)c2)CC1,nt,nt,nt,nt,nt,-3
Cc1cc(C)cc(-n2c(C)cc(/C=N\NC(=O)COc3cccc4cccnc34)c2C)c1,23,-4,-11,-5,4,2
CCC(C)(C)n1nnnc1CN(Cc1cccs1)Cc1cc2cc(OC)ccc2[nH]c1=O,10,3,0,2,5,7
COc1cc(C(CC(=O)N2CCCC2)c2c(OC)cc(OC)c3ccc(=O)oc23)cc(OC)c1OC (centres undefined),-6,nt,-53,36*,38,55*
O=C(NC(=S)N1CCCc2ccccc21)c1ccc(Cl)cc1,51*,-5,-53,4,10,7
CCOC(=O)C1=C(C)N(C)C(=S)NC1c1cc(OC)ccc1OC (centres undefined),-7,0,-52,6,8,1
O=[N+]([O-])c1cc(Cl)cc(/C=N/Nc2nc3ccccc3s2)c1O,67*,-1,-15,4,9,-1
CCOC(=O)C1=C(CC)Nc2ccccc2N=C1NC(=O)c1cc(S(=O)(=O)N2CCOCC2)ccc1C,nt,nt,nt,nt,nt,2
COC(=O)[C@@]12CCCCN1[C@H](c1ccc(-c3ccc(C(C)=O)cc3)cc1)[C@@H]1C(=O)N(C)C(=O)[C@@H]12,nt,nt,nt,5,13,0
CCN(CC)CCOc1cc2c(nn1)Oc1ccccc1N2C,37,4,54*,8,11,0
COc1ccc(C(CNC(=O)c2ccc(Br)o2)N2CCN(C)CC2)cc1 (centres undefined),nt,nt,nt,6,4,-1
O=C(Nc1nccs1)c1cc(-c2ccco2)nc2ccccc12,81*,-8,-88,4,23,3
Cc1cc(C)cc(-n2c(N)c(C(=O)Nc3c(C)n(C)n(-c4ccccc4)c3=O)c3nc4ccccc4nc32)c1,41,-12,-24,32*,0,7
C=C1c2ccccc2S(=O)(=O)N(Cc2ccccc2)C1COCc1ccccc1 (centres undefined),-21,nt,-29,5,5,3
O=C(CN1C(=O)S/C(=C/c2cccn2-c2ccc(O)cc2)C1=O)N1CCCC1,nt,nt,nt,8,1,-1
CCOC(=O)c1cc2c(=O)n3ccccc3nc2n(Cc2ccco2)c1=NC(=O)c1cccnc1,51*,3,-71,16,18,7
CC(=O)c1cccc(NC(=O)NC(C)c2ccc3c(c2)OCO3)c1 (centres undefined),nt,nt,nt,2,1,1
SMILES,Mcl1 Noxa PPI,Bim-Mcl-1,Mcl1 Bid PPI,BCLXL inh,MCL1 BIM primary,GLD-1 RNA inh
CC(C)NC(=S)N/N=C/c1sc(N2CCCCC2)nc1-c1cccs1,-43,-3,-32,-5,-16,-2
CC(C)c1ccccc1NC(=O)COC(=O)COc1ccccc1[N+](=O)[O-],-3,3,2,4,2,4
CC(C(=O)Nc1ccc([N+](=O)[O-])cc1)N1CCN(C/C=C/c2ccccc2)CC1 (centres undefined),12,41*,-26,-1,0,-2
CC[C@H](C)/C=C(C)/C=C/C1=CC2=CC(=O)[C@]3(C)OC(=O)[C@@H](C(C)=O)[C@@H]3C2=CO1,4,1,-13,38*,47*,34*
COc1cc2c(cc1NC(=O)CSc1nccn1C)oc1ccccc12,57*,0,-3,-6,-3,6
O=C(CNC(=O)c1cccs1)N/N=C/c1ccc(O)cc1O,2,0,-49,10,15,6
